Sampled rows, rich in hits. Any-hit rate of the full collection: about 2.9%.
PLC-beta3 inh: human PLC-beta3 inhibitors, primary screen, biochemical, fluorescence | Purified PLC-beta3, fluorogenic substrate | inhibition, % at 12.2 µM | 370,000 tested, 0.18% active | 1-phosphatidylinositol 4,5-bisphosphate phosphodiesterase beta-3 (Homo sapiens), Q01970; in the data active means inhibition above about 11%;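 further: 0% = median of compound wells on plate and 100% = full blocker control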
ADAM17 inh: ADAM17 inhibitors, primary screen, biochemical, QFRET; recombinant ADAM17, EDANS/DABCYL FRET peptide cleavage; 370,000 tested, 0.83% active; inhibition, % at 6.95 µM; AID 720648, 2013;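 active means inhibition above the mean of compounds lying between control limits plus 3 SD, set per campaign, cut at about 8.5% in these data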;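 further: 0% = DMSO-only wells as the low control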
proKLK7 act: proKLK7 zymogen activators, primary screen, biochemical, fluorescence intensity. AID 652039, 2013. 370,000 tested, 0.9% active. activation, % at 7 µM. Kallikrein-7 (Homo sapiens), P49862. purified proKLK7, EDANS-DABCYL substrate fluorescence; 100% is mature enzyme control, 0% vehicle;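 active means activation above the mean of all tested compounds plus 3 SD, computed per campaign excluding outliers beyond control limits, cut at about 13% in these data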
Target sequence (P49862 whole entry, looked up): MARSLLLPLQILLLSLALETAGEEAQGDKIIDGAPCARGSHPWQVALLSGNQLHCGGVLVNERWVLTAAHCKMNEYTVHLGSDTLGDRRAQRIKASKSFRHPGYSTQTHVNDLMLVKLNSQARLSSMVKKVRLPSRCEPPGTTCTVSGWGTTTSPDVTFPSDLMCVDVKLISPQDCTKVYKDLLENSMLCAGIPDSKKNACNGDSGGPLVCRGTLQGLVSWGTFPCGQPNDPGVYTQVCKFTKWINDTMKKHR
PLCg1 inh: PLC-gamma1 enzyme inhibitors, primary screen, biochemical, fluorescence, purified enzyme | 370,000 tested, 0.84% active | fluorogenic substrate | inhibition, % at 12.2 µM | AID 720700, 2013 | 1-phosphatidylinositol 4,5-bisphosphate phosphodiesterase gamma-1 (Homo sapiens), P19174
ADAM10 inh: human ADAM10 inhibitors, primary screen, biochemical, QFRET, HTS; AID 720582, 2013; recombinant ADAM10, EDANS/DABCYL FRET peptide cleavage, 3 h; 370,000 tested, 0.62% active; inhibition, % at 7 µM;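 active means inhibition above a per-campaign cutoff equal to the mean of compounds falling between control-based bounds plus 3 SD, cut at about 20% in these data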;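 further: 0% = DMSO wells while the 100% control is not disclosed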
PLCg1 ctr: PLC-gamma1 enzyme inhibitors, counter-screen for PLC-beta3 inhibitor project, biochemical, fluorescence; shares compounds with PLCg1 inh; purified PLC-gamma1, fluorogenic substrate; 3,300 tested, 3.1% active; inhibition, % at 12.3 µM
PLCbeta3 conf: PLC-beta3 inhibitor confirmation, biochemical, fluorescence, purified enzyme; 3,300 tested, 1% active; fluorogenic substrate fluorescence; shares compounds with PLCg1 inh; inhibition, % at 12.3 µM; in the data active means inhibition above about 11%
* hit, by the source's call; i = inactive; . = no result shown. Unless noted, no stated cut-off is given here; in the data, active means inhibition above about 9.5%; inactive means the rest.

SMILES	PLC-beta3 inh	ADAM17 inh	proKLK7 act	PLCg1 inh	ADAM10 inh	PLCg1 ctr	PLCbeta3 conf
COc1ccc(NC(=O)c2cn(CCC#N)nc2-c2cccs2)cc1	2	-1	0	3	-3	.	.
O=C(Cn1nnc(-c2ccc(Cl)cc2)n1)NC1CCN(Cc2ccccc2)CC1	2	-2	0	-3	-3	.	.
CCOc1ccc(C(=O)Nc2ccc3[nH]ncc3c2)cc1	6	-8	2	12*	-8	-9	-1
O=C(NC1CCCC1)C(c1ccccc1)N(C(=O)c1csnn1)c1ccccc1F (stereo unspecified)	6	0	0	9.9*	8	2	-3
COc1cc(Cl)c(C)cc1NC(=O)CN(C)Cc1cccc(OC)c1OC	-8	3	0	10*	8	-6	-5
CCCCOc1cccc(C(=O)Nc2ccc(NC(=O)c3cccs3)cc2)c1	6	1	-1	9.6*	2	-119	-118
O=S(=O)(Nc1ccc(F)cc1)N1CCCCCC1	6	-4	1	-1	1	.	.
COc1ccc(C2CC(=O)C(C=NCCN3CCN(C(=S)Nc4ccccc4)CC3)=C(O)C2)cc1 (stereo unspecified)	-1	-3	0	0	3	.	.
O=C(CSc1nc(=O)n2ccccc2n1)NCc1ccccc1Cl	-12	-7	-1	-6	-44	.	.
CC(=O)c1ccc(N2CCN(S(=O)(=O)c3cccc4nsnc34)CC2)cc1	5	8	-1	10*	5	-2	3
CCN(CC)Cc1cc(C(C)(C)C)cc(N2CCOCC2)c1O	-3	-3	0	0	-16	.	.
Nn1c(SCc2cn3cc(Cl)ccc3n2)nnc1-c1ccncc1	-8	4	-1	11*	2	-6	-3
CC1CCC/C(=C\Nc2ccc(C(=O)O)cc2)C1=O (stereo unspecified)	2	0	0	2	-2	.	.
COc1ccc(CN2CCN(C)CC2)cc1OCc1ccccc1	4	2	0	11*	-6	-3	-2
O=c1[nH]c(C2CCN(S(=O)(=O)c3ccc(S(=O)(=O)NC4CC4)cc3)CC2)nc2c1nnn2Cc1ccc(F)cc1	-10	1	0	0	11	.	.
COc1ccc(CN2CCCC(C(=O)N3CCCC3)C2)c(OC)c1OC (stereo unspecified)	7	1	0	11*	-4	1	3
O=C1NC(=S)SC1=C1CCCC1	4	-1	0	26*	7	16*	-2
CCc1ccc(Nc2nnc(SCC(=O)Nc3cccc(S(=O)(=O)NC4=NCCCCC4)c3)s2)cc1	3	6	1	9.7*	16	-4	-4
COc1cccc(SCc2noc(C(=O)NCCN(C)C)c2C(=O)NCCN(C)C)c1	8	-3	0	9.7*	2	-4	-2
CCC(C)NCCCOc1cc(Cl)ccc1Cl (stereo unspecified)	2	1	0	1	2	.	.
CC(C)=CCN1CCN(Cc2cc(CC(C)C)n[nH]2)CC1CCO (stereo unspecified)	0	-3	0	9.6*	3	-1	0
Cc1ccc(C)c(S(=O)(=O)N2CCC(c3nc4c(nnn4Cc4ccc(F)cc4)c(=O)[nH]3)CC2)c1	-2	8	0	7	9	.	.
OC(c1ccc(F)c(F)c1)c1ncc(-c2ccc(Cl)cc2)[nH]1 (stereo unspecified)	-2	0	0	2	7	.	.
COc1ccc(CNC(=O)CSc2nnc(C)c(=O)[nH]2)cc1	-8	-2	0	-1	3	.	.
O=c1cc2c(=O)oc3cc(O)c(O)oc3c2c(O)c1O	-39	-2	-14	33*	-1	-279	-322
SMILES	PLC-beta3 inh	ADAM17 inh	proKLK7 act	PLCg1 inh	ADAM10 inh	PLCg1 ctr	PLCbeta3 conf
Cc1cc(-c2ccccc2)nc(N/N=C/c2ccccc2)n1	-31	1	1	-22	0	.	.
CCOCCn1c(C(C)O)nc2ccccc21 (stereo unspecified)	4	-6	1	10*	-5	-6	0
COc1ccc(NC(=O)N2CCCC2C(=O)Nc2cccc(C)c2C)cc1 (stereo unspecified)	6	3	-1	12*	9	-4	-3
O=C(NCCC(c1ccccc1)c1ccccc1)c1ccc(Br)o1	3	1	0	1	7	.	.
Cc1cccc(CSc2nnc(-c3cnccn3)n2C)c1	2	6	0	12*	14	0	0
COC(=O)[C@]12C[C@H](CC(=O)N3CCN(C(=O)C4CC4)CC3)C(=O)N(Cc3ccccc3)C1=C[C@H](COCc1ccccc1)O[C@@H]2C	1	0	0	3	5	.	.
COc1ccccc1-c1nnc(C2CCN(S(=O)(=O)c3cccc([N+](=O)[O-])c3)CC2)o1	-5	0	1	1	1	.	.
O=[N+]([O-])c1ccc(N2CCN(S(=O)(=O)c3ccc(Cl)cc3)CC2)cc1NCC1CCCO1 (stereo unspecified)	3	2	0	7	8	.	.
CC(=O)Nc1sc2c(c1C(c1ccccc1Cl)N1CCN(CCO)CC1)CCCC2 (stereo unspecified)	0	-2	1	2	-11	.	.
Fc1cccc(Cl)c1CNCCCSc1ncccn1	2	6	0	2	12	.	.
CCN(CC)S(=O)(=O)c1ccc(N2CCOCC2)c(NC(=O)c2ccccc2)c1	2	2	0	2	10	.	.
CN(C)c1nc2c(c(=O)[nH]c(=O)n2C)n1Cc1ccccc1Br	11	1	0	11*	11	-4	-2
Cc1ccc(N(C)C(=O)CCS(=O)(=O)c2ccc3c(c2)oc(=O)n3C)cc1	-2	0	0	-2	-8	.	.
CC(C)=CC(=O)Nc1ccc(Cl)cc1	-4	5	-1	3	-5	.	.
CC(C)C[C@@H](CN1CCC[C@H]1CN1C(=O)C(=O)NC[C@@H]1Cc1ccc(O)cc1)N1C[C@H](Cc2ccccc2)N(CC2CCCCC2)C(=O)C1=O	-4	0	1	10*	-6	-5	-3
CCOC(=O)n1c(=O)n(Cc2ccc(Cl)cc2Cl)c2ccccc21	4	6	0	10*	13	-1	-3
COc1ccc(-c2ccc(C(=O)NCc3ccc(N(C)C)cc3)c3occc23)c(C)c1	-6	5	-1	-4	17	.	.
COC(=O)c1cccc(CC2(C)C(=O)Nc3cc(-c4ccccc4Cl)ccc32)c1 (stereo unspecified)	8	7	0	14*	13	-1	0
